Data published in the supplement of paper PMC3334620.
Over roughly 33,000 sequences, “E-score (-0.5 to 0.5)” has its median near -0.043; the highest 2% begin near 0.37. For the sample, the highest values were picked, then their nearest neighbours and some sequences at random.

target: T1, Upc2 (UniProt Q12151); assay: PBM E-score (8-mer binding enrichment) (E-score (-0.5 to 0.5)); higher = stronger / more preferred TF binding; details: protein concentration: 200 nM; construct: GST-full length
T1 sequence: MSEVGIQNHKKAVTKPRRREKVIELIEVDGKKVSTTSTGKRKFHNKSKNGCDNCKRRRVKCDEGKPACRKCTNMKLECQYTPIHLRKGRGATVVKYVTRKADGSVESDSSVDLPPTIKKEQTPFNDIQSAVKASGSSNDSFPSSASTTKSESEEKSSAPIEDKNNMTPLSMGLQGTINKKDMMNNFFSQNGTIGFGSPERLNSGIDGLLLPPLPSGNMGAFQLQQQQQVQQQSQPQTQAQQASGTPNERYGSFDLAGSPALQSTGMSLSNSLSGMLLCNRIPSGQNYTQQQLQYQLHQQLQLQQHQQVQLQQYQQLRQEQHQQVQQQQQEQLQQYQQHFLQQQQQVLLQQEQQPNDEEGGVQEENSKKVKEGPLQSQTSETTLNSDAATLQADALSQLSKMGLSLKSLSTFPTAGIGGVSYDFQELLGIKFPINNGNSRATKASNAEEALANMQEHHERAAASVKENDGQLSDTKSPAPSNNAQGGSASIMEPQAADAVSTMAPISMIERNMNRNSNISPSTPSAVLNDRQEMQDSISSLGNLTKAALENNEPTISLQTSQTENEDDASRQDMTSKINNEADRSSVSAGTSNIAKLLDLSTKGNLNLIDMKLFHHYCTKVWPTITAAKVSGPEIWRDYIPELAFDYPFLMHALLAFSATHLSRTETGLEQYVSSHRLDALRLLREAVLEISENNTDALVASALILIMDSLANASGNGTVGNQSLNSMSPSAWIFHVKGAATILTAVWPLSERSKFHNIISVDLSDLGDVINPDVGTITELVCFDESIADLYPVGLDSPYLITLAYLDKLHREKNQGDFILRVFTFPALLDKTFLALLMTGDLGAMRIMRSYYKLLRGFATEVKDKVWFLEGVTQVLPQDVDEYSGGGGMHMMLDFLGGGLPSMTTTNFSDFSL
Description: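 Universal 'all 10-mer' protein binding microarrays (Agilent AMADID 015681) probed with GST-tagged S. cerevisiae TFs (full-length or DBD) made by in vitro transcription/translation (PURExpress), about 100-200 nM. Bound TF was detected with fluorescent anti-GST. Each ungapped 8-mer (which stands for itself and its reverse complement) is scored by the PBM enrichment score (E-score), a modified Wilcoxon-Mann-Whitney statistic from -0.5 to +0.5, computed with the Universal PBM Analysis Suite. Scale: above 0.35 generally sequence-specific binding.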

Row | Sequence | PBM E-score
1 | AATACGAG | 0.457
2 | AAATACGT | 0.109
3 | ACGAGGAT | 0.355
4 | GGCTGTGA | -0.125
5 | GACGAATA | 0.0289
6 | CTTCGTCA | -0.0302
7 | GAACGACC | 0.429
8 | AAATCGTA | 0.383
9 | AGGTACGC | 0.163
10 | AAAGGGGC | -0.127
11 | CGATCGAA | 0.24
12 | ATGTCGTC | -0.0259
13 | ACGTTGCG | 0.0848
14 | ACGAGTCA | 0.249
15 | CAAGCTTG | -0.233
16 | AATCAAAA | -0.0286
17 | AACGAGAA | 0.422
18 | TCCCTCGA | -0.0965
19 | GGATGGAA | -0.0401
20 | AACGAACC | 0.427
21 | TCGTACAA | 0.487
22 | ACTCGCCC | -0.205
23 | ACCGTACG | 0.383
24 | CGTATGCC | 0.372
25 | CCGAACGA | 0.384

Row | Sequence | PBM E-score
26 | ATATACAA | -0.0498
27 | CTTGACTC | -0.0404
28 | AGCCGTAA | 0.279
29 | CCTATGGC | -0.195
30 | AGTACTAC | 0.119
31 | CAAACGAC | 0.464
32 | CGATATGC | 0.149
33 | CGCTACAG | -0.105
34 | ACAAGCCC | -0.1
35 | CCGAGCGA | 0.193
36 | ATATACAC | 0.193
37 | ACACCATC | -0.205
38 | CGTTTACA | 0.441
39 | CGTAGTAG | 0.108
40 | CCCATACC | 0.0537
41 | GCCATCTA | -0.299
42 | AGTGTCAG | -0.0575
43 | ACACGCGT | 0.152
44 | ACCGAGTA | 0.25
45 | GGACGATA | -0.181
46 | TAACGGGA | 0.0733
47 | AAGATACG | 0.349
48 | AAACGACA | 0.479
49 | CTTGTATC | -0.0734
50 | AACGAGGC | 0.444

Row | Sequence | PBM E-score
51 | GCACCGTA | 0.371
52 | CTGTACCA | -0.134
53 | AAAAGCTG | 0.0411
54 | ATTTACGA | 0.45
55 | CCGAGGCG | 0.129
56 | ATATACTG | 0.0777
57 | CAGAACGA | 0.399
58 | AACCGTAT | 0.375
59 | CCTACTCC | -0.318
60 | CGACACAG | 0.122
61 | GACGTTAA | 0.154
62 | ATCGTACC | 0.455
63 | AGAACACC | -0.039
64 | ACTAGAGC | -0.0879
65 | CATAGGTC | -0.0923
66 | ACCGTTTG | 0.333
67 | CACGAACG | 0.343
68 | ACTTCGTG | 0.0872
69 | AAACGACT | 0.456
70 | AATTCGTC | 0.0116
71 | GACAACCC | 0.0735
72 | ACAAGACT | -0.00931
73 | CGTCGATA | -0.028
74 | CTTCGTGA | 0.112
75 | ATCGTAGC | 0.356

Row | Sequence | PBM E-score
76 | CATCTTCA | -0.263
77 | ACTAAACG | 0.463
78 | GATCGTTA | 0.291
79 | GTGTTCAA | -0.00045
80 | AAATGGCG | -0.0033
81 | GTGGTTGA | -0.0855
82 | AACGACCA | 0.405
83 | CATACCCC | -0.0287
84 | AGCTACGA | 0.34
85 | ACGCCATC | -0.0963
86 | TCGTTCCA | 0.46
87 | GCACGGGA | 0.0149
88 | AGCGAGAG | 0.229
89 | ACCGACGT | 0.238
90 | CTCTCTTC | -0.29
91 | CACGAGTG | 0.0785
92 | CGTTCAAG | 0.407
93 | CAAGGTTA | 0.0313
94 | AGGCGTGA | -0.00507
95 | CTCACGAA | 0.0214
96 | CAGCTATA | 0.0617
97 | CATGTACG | 0.409
98 | GGTAGTTA | -0.14
99 | AAGACCCT | -0.239
100 | AATCACCG | 0.00219

Row | Sequence | PBM E-score
101 | ATGTGAAC | 0.00151
102 | CTGCGACC | -0.164
103 | TCACGAAA | -0.0654
104 | ACGAGATC | 0.408
105 | GATCAATC | -0.104
106 | CACGATGG | 0.0566
107 | AGTCGAAG | -0.273
108 | CCTGGGAC | -0.25
109 | ATCTGTAA | -0.0759
110 | AAAGCATG | -0.169
111 | AGGTTACG | 0.221
112 | CGTACAAC | 0.439
113 | AAGAGGCT | -0.257
114 | AAAATCCT | 0.0605
115 | AGTATGGC | -0.129
116 | GACGAAGA | -0.0247
117 | GACTCGTA | 0.436
118 | ATCGTTTG | 0.452
119 | GCAGTAGC | -0.174
120 | AATACGAC | 0.435
121 | AACATCAT | -0.094
122 | AACACTGA | 0.0163
123 | GTATCGGA | 0.229
124 | CTACGGGC | -0.0221
125 | CCGCGTAC | 0.324

Row | Sequence | PBM E-score
126 | AGTCGTTC | 0.41
127 | GGCATAAC | -0.0916
128 | CCGCCCAG | -0.0999
129 | ACTCTACT | 0.0626
130 | CCTAAACC | 0.0842
131 | ACGAGCCG | 0.371
132 | CAACGAGG | 0.278
133 | CCCTCGTA | 0.465
134 | CGTTCCCC | 0.333
135 | GATACGGA | 0.278
136 | ATTACGAG | 0.378
137 | AGACGATA | 0.138
138 | ATTTAACG | 0.387
139 | CCCGCCAA | 0.00973
140 | CGAGAGAA | 0.113
141 | ACTGCAGG | -0.156
142 | GTCGGTTA | 0.337
143 | GACGATGC | -0.0158
144 | TACGAGAA | 0.447
145 | AATAAACA | 0.0907
146 | GAATCGCA | -0.0934
147 | CGGAAGCC | -0.0575
148 | TGAAGGCA | -0.0834
149 | CCTACACA | -0.118
150 | ACACCGAG | -0.024

Row | Sequence | PBM E-score
151 | CTCTCGAA | -0.0265
152 | CTCCCACC | -0.0368
153 | CCGCTTCA | -0.0583
154 | GGTTGTAC | 0.154
155 | GCGTACGA | 0.448
156 | ACCAAACG | 0.4
157 | CTCTGTCC | -0.116
158 | AGTGAAAC | -0.0497
159 | ATCTTCCG | 0.168
160 | AAGAACGG | 0.0306
161 | CGTTAACC | 0.348
162 | TAGTACCA | -0.148
163 | AATGGGCA | -0.00586
164 | GGGAGGTA | 0.132
165 | TAAGACAA | 0.0602
166 | CTCTCCAA | -0.0403
167 | AACGAGGG | 0.43
168 | ACCGATCT | -0.0555
169 | GAAACGAC | 0.423
170 | ATAACCTC | -0.0875
171 | TGTACCAA | 0.03
172 | CTGGGTGC | -0.106
173 | ATCGAGAT | -0.0275
174 | ATTTAACC | -0.0686
